The text below walks through data of PubChem BioAssay (NCATS).

The nature of assay [1]: qHTS assay for small molecule agonists of the antioxidant response element (ARE) signaling pathway measured by Nrf2-dependant transcriptional activity (AID 720636; active means well fitted curve in the direction sought with a large enough effect in the repeat runs; an effect the other way counts as inactive or inconclusive;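 further: HepG2 cells with an ARE-driven luciferase reporter; % of control where 0% means no effect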). The method, boiled down:
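HepG2 ARE-luc reporter line, 1% dialyzed FBS; 6 hr attachment at 37 C, compound pinned in, 16 hr at 37 C/5% CO2; ONE-Glo, 30 min RT, luminescence read.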

Assay [2] is described as follows: qHTS assay for small molecule antagonists of the retinoid-related orphan receptor gamma (ROR-gamma) signaling pathway - cell viability counter screen (AID 720652; active means well fitted curve in the direction sought with a large enough effect in the repeat runs; an effect the other way counts as inactive or inconclusive;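 further: compound exposure lasted 16 hr before ATP read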; further: potency means the concentration at half of the fitted maximal effect). The method, boiled down: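 Steps: seed CHO cells bearing TET-inducible ROR and ROR response element-luciferase; rest 5 hr at 37 C; add compound, then doxycycline; incubate 16 hr; add CellTiter-Glo and read luminescence as ATP-based viability.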

Assay [3] in a line: qHTS Assay for Identifying Gametocytocidal Compounds (AID 743244).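 Further: on the % scale 0 is the no-effect control and ±100 the full control effect; actives lower the fluorescent signal which means gametocytes are killed.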 The conditions noted are these: P. falciparum 3D7 stage III-V gametocytes, alamarBlue, 72 h; max response: stronger effect = lower value. The procedure, abridged:
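Late gametocytes (III–V), P. falciparum 3D7; 72 h drug, then 24 h alamarBlue; resazurin reduction read by fluorescence.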

The nature of assay [4]: qHTS assay for cell viability of HEK293 cells (AID 743288). Further: nearly all actives have a fitted effect of over 50% in size. Further: potency means the concentration at half of the fitted maximal effect. On max response: on the % scale 0 is the no-effect control and ±100 the full control effect. The conditions noted are these: ATP luminescence (CellTiter-Glo), 18 h; max response: stronger effect = lower value. The procedure, abridged:
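ATP luminescence (CellTiter-Glo) reports metabolically competent cell number after parental HEK293 cells, 2,000/well, were treated with DMSO-dissolved compounds for 18 h at 37 C; reagent incubation 30 min, room temperature.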
(Quantitative high-throughput screening tests each substance at several concentrations.)

A short description of assay [5]: qHTS assay for cell viability of the p53RE-bla HCT-116 cell line (AID 743292). Further: nearly all actives have a fitted effect of over 55% in size. Further: potency means the concentration at half of the fitted maximal effect. The method, boiled down: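 Luminescent ATP quantitation (CellTiter-Glo) served as the viability read-out; reagent was added after 16 h compound exposure at 37 C and read after 30 min at room temperature. Cells: p53RE-bla HCT-116, 4,000 per well.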
Assay [6] can be described thus: qHTS assay for small molecule agonists of the antioxidant response element (ARE) signaling pathway measured by Nrf2-dependant transcriptional activity - cell viability counter screen (AID 720653; active means well fitted curve in the direction sought with a large enough effect in the repeat runs; an effect the other way counts as inactive or inconclusive; further: on the % scale 0 is the no-effect control and ±100 the full control effect). The conditions noted are these: ARE-bla HepG2 viability, CellTiter-Glo ATP luminescence, 16 h; max response: stronger effect = lower value. The procedure, abridged:
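ARE-bla HepG2 cells (2,000/well) rested 5 hrs at 37C/5% CO2, then exposed to compounds in DMSO for 16 hrs. Viability was read in the same wells as intracellular ATP by luminescence, 30 min at room temperature after reagent addition.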

Assay [7] can be described thus: qHTS for Activators of Parkin Expression: LOPAC Validation Assay (FLuc Reporter) (AID 720573;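 further: 0% = DMSO and 100% = positive control compounds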). The method, boiled down:
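FLuc luminescence read-out from a neuronal line expressing a Parkin-promoter-driven coincidence reporter. Cells treated 24 h at 37 C, 5% CO2 with compounds at 7 concentrations; signal increase normalized to DMSO and positive control.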

The target of assay [8] is T1, Hexokinase-4 (Homo sapiens) + Glucokinase regulatory protein (Homo sapiens) (UniProt P35557+Q14397). The experiment in a line: qHTS assay for inhibitors of recombinant human GCK-GKRP interaction: Diaphorase-coupled assay (AID 743205). The method, boiled down: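 Resorufin fluorescence (525/590 nm), read each minute over 30 min, reports GCK activity coupled via G6PDH and diaphorase. Reaction: 10 nM GST-GCK, 10 nM FLAG-GKRP, 5 mM glucose, 0.4 mM ATP, 0.15 mM NADP+, 0.1 mM resazurin.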
T1 sequence (P35557 whole entry, looked up): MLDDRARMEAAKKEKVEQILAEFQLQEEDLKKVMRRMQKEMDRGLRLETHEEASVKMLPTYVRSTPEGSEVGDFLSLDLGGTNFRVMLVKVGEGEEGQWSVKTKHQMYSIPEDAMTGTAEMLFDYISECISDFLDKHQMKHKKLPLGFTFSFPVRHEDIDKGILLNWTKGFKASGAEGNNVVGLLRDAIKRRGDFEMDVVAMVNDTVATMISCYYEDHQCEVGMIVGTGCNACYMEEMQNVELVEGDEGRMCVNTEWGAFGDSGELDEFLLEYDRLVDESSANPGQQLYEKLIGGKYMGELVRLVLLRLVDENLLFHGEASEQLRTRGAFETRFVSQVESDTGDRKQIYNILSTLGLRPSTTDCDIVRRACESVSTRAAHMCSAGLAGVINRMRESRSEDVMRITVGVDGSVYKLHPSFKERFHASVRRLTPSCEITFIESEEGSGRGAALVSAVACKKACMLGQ
T1 sequence (Q14397 whole entry, looked up): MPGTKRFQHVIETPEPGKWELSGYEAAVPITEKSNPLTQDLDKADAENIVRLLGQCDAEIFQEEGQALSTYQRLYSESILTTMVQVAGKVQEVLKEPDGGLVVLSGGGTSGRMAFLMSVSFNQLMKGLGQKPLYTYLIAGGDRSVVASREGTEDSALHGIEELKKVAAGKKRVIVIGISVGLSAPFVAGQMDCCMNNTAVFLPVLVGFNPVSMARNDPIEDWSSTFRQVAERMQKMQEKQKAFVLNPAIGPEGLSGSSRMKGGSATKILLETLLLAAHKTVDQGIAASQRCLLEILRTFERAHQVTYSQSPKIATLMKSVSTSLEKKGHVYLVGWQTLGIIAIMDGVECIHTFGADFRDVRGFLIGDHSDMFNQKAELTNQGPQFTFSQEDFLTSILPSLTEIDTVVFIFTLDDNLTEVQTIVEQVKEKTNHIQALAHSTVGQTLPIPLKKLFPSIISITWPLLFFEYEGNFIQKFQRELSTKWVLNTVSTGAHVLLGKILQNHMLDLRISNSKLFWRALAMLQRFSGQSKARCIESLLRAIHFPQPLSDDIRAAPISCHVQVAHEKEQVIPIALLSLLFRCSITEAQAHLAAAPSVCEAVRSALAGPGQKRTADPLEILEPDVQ

Assay [9] has as its target T1, Hexokinase-4 (Homo sapiens) + Glucokinase regulatory protein (Homo sapiens). In words: qHTS assay for inhibitors of recombinant human GCK-GKRP interaction: ADP-Glo assay (AID 743206).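 Further: plate controls were DMSO plus enzyme for no effect and no enzyme for full effect.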 The procedure, abridged:
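Pin-transferred compounds meet a 15 nM GST-GCK/15 nM FLAG-GKRP/2 uM S6P mix (dispense concentrations). ATP is then added to 0.4 mM final with 5 mM glucose, and the reaction runs 60 min at room temperature. ADP is quantified luminescently.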

Structures are written as SMILES. “And” between values parts separate entries of the source, which are not always exact repeats. Equal entries are not always repeated. Unmarked numbers belong to inactive results. Records with an inconclusive call do not appear. The source made the active and inactive calls. Unless noted, the call rests on the fitted dose curve; in most records, active means well fitted curve in the direction sought with a large enough effect; inconclusive means small, poorly fitted or top-dose-only effect, or another doubt; inactive means no such curve, though single readings can be large; an effect the other way counts as inactive or inconclusive.

Consider `O=C1C2CC=CCC2C(=O)N1SC(Cl)(Cl)Cl` (stereo not given), for which the Potency result in assay [1] and in assay [5] was “inactive” in each case. Moreover, the results for the Potency in assay [2] and in assay [4] were 29.8 µM (active) and 10 µM (active), respectively. Also, the max response in assay [3] is -3.19%.
`O=C(O)C(Cl)(Cl)Cl`: the Potency result in assay [1], in assay [2] and in assay [5] was “inactive” each time. For the same molecule, the max response in assay [4] is 7.06% and 1.52%.
`CC(C)CCON=O`: the Potency entry in [1], in assay [2] and in assay [5] was “inactive” in each case. Besides, the max response in [3] is -1.81%; in [4] it was -5.29%.
For the molecule `Clc1ccccc1Cl`, the Potency entry in assay [1], in [2] and in [5] was “inactive” each time. Further, the max response is 1.42% in assay [6], 10.6% in assay [3] and 2.94% in assay [4].
Regarding `CN(C(=O)Cc1ccc(Cl)c(Cl)c1)C(CN1CCCC1)c1cccc(OCC(=O)O)c1` (stereo not given), the result in [7] and in assay [9] was inactive. The Potency entry in assay [8] is “inactive”. The max response in assay [3] is 13%.
For the molecule `NCC(O)c1cc(O)c(O)cc1F` (stereo not given), the outcome in assay [7] and in assay [9] was inactive. Moreover, in assay [8], the Potency entry is “inactive”. In addition, the max response in [3] is 20.1%.
As to `[O]=[Cr](=[O])([OH])[O][Cr](=[O])(=[O])[OH]`, the Potency result in assay [1] is “inactive”. The Potency is 11.9 µM (active) in assay [2]; 39.8 µM (active) and 15.8 µM (active) in assay [4]; 31.6 µM (active) and 25.1 µM (active) and 22.4 µM (active) in assay [5]. In addition, the max response in [3] was 21.1% and 18.4%.
On to `Oc1cc(Cl)c(Cl)cc1Cl`, for which the Potency result in [1], in assay [2] and in [5] was “inactive” each time. Further, the max response was 4.45% in assay [3]; -2.85% and 0.876% in [4].
Regarding `ClC(Cl)(Cl)Cl`, the Potency entry in [1], in assay [2] and in assay [5] was “inactive” in each case. Moreover, the max response in [4] is -6.99% and 5.96%.
As to `[O]=[Cd]`, the Potency result in [1], in assay [2] and in [5] was “inactive” throughout. In addition, the values for the max response in assay [3] and in assay [4] were 2.29% and 3.33%, respectively.
`S=C=S`: the Potency result in [1], in [2] and in [5] was “inactive” in each case. Further, the max response in assay [3] was -5.35%; in [4], -4.58%.
Turning to `O=CC=O`, the Potency result in assay [1], in assay [2] and in [5] was “inactive” in each case. In addition, the max response in assay [3] is 1.75%; in assay [4], -6.19%.
With `O=Cc1ccco1`, the Potency result in assay [1], in assay [2] and in assay [5] was “inactive” in each case. The max response in assay [3] is 5.14%; in assay [4] it was 6.18%.
`ClCC1CO1` (stereo not given): the Potency result in assay [1], in assay [2] and in assay [5] was “inactive” in each case. The max response was 11.4% in assay [3] and 3.04% in assay [4].
As for `COC1=CC(=O)O[C@@H](/C=C/c2ccccc2)C1`, the Potency result in assay [1], in [2] and in assay [5] was “inactive” in each case. The max response in [4] is -13.6%.
For `N#CN`, the Potency result in assay [1] and in assay [5] was “inactive” in each case. Further, the max response in assay [3] is 10.9%; in assay [4] it was -11.1%.
With `CCCCCl`, the Potency result in assay [1], in [2] and in assay [5] was “inactive” throughout. Also, the max response is 3.57% in [3] and -0.598% in [4].
Consider `CCCSP(=O)(OCC)SCCC`, for which the Potency entry in [1] and in [5] was “inactive” each time. Besides, the results for the max response in assay [3] and in assay [4] were -10.7% and -0.31%, respectively.
On to `ClC=C(Cl)Cl`, for which the Potency result in assay [1], in assay [2] and in assay [5] was “inactive” throughout. The max response in assay [6] was -6.12% and -5.8%; in assay [3] it was -0.112%; in [4], 5.41% and -9.88%.
